Experimental data taken from PubChem BioAssay AID504332 (National Center for Advancing Translational Sciences (NCATS), 2011).
The campaign covered roughly 350,000 compounds. About 31,000 (8.9%) were called active. About 15% were inconclusive and are not listed. What follows is part of a selection rich in actives, with near analogues and random picks from the rest. A number with no mark means an inactive call. Calls come from the whole dose curve; as a rule, active = well fitted inhibition curve with a large enough effect; inconclusive = small, poorly fitted or top-dose-only effect; inactive = no such curve, though single readings can be large or run the other way.

What follows are compounds tested against Histone-lysine N-methyltransferase EHMT2 (Homo sapiens) (UniProt Q96KQ7) (assay: qHTS Assay for Inhibitors of Histone Lysine Methyltransferase G9a). Details: G9a H3K9 monomethylation, AlphaScreen, 2 h; series mostly up to 59 µM; activity, negative = inhibition: at the top concentration.
Excerpt: Methylated lysines, on the N-terminal tails of histone proteins serve as epigenetic markers to recruit factors that can then modify local chromatin structure to lead to functional consequences. G9a and other members of the SUV39 family of the SET domain-containing superfamily of histone lysine methyltransferases (HMT) have been identified to specifically methylate Lys9 of histone H3 (H3K9). G9a catalyzes the mono- and di-methylation of H3K9 in mammalian euchromatic regions, where the resulting H3K9me2 is indicative of transcriptional repression. […] The inhibition of G9a will result in transcriptional activation and work synergistically with DNA methyltransferase and histone deacetylase inhibitors, to kill cancer cells. This qHTS assay for identification of G9a inhibitors is a chemiluminescence based AlphaScreen (PerkinElmer). Methylation of biotinylated-histone peptide is measured through specific antibody-based detection, in conjunction with streptavidin-coated donor and anti-IgG antibody-coated acceptor beads. The method is particularly well suited for detection of inhibitors acting by the desired histone peptide competitive mechanism and is applicable to testing other HMTs. Although AlphaScreen has significant advantages with its utility in a variety of epigenetic target assays, the primary screening data provided in this deposition should be used with caution due to the prevalence of screening artifacts. An AlphaScreen counterscreen is highly recommended to be run against any putative actives to eliminate non specific artifacts. Alternatively, one can use other AlphaScreen assays in PubChem to filter out promiscuous hits. Quinn et al. A chemiluminescence-based method for identification of histone lysine methyltransferase inhibitors. Mol Biosyst 6(5): 782-8. 2010. PMID: 20567762 [2] Baell,Holloway. New substructure filters for removal of pan assay interference compounds (PAINS) from screening libraries and for their exclusion in bioassays. J Med Chem. 53(7):2719-40. 2010. PMID: 20131845 NIH Molecular Libraries Probe Production Network [MLPCN] NIH Chemical Genomics Center [NCGC] Structural Genomics Consortium (SGC) NIH Grant: 5U54 MH084681-02
To each well of a 1,536w plate, 2ul of HMT enzyme (final 20nM) were added, using a nanoliter dispenser. The G9a- and GLP-inhibitor BIX-01294 (CID: 25150857) are used as an intraplate control, with a 16-point titration in duplicate. A Kalypsys pin-tool transferred 23nl of library compound solution in DMSO to each well. Following a 15 min incubation of enzyme with compounds at room temperature, 1ul mixture of b-H3K9 peptide substrate (final 500nM) and SAM cofactor (final 20uM) were added. Reactions were allowed to proceed at room temperature for 2 hours. Methylated b-H3K9 peptide product was detected with 0.5 ug/mL rabbit polyclonal anti-monomethyl histone H3K9 antibody (Abcam Inc., Cambridge, MA) and 20 ug/mL each streptavidin-coated donor and anti-rabbit IgG acceptor AlphaScreen beads. Antibody and beads were added in a 1ul dispense, for a final volume of 4ul, and plates were incubated, protected from the light, for 10 min at room temperature. Microplates were then read on an EnVision multilabel plate reader using the 1,536 plate HTS AlphaScreen aperture (excitation time 80 ms, measurement time 240 ms).
% is set by controls: 0 for no effect and ±100 for the full control effect; potency is the fitted concentration of half-maximal effect.
Note: nearly all actives have a fitted effect of over 75% in size.

Sequence of Histone-lysine N-methyltransferase EHMT2 (Homo sapiens) (Q96KQ7 913-1193 limits assumed): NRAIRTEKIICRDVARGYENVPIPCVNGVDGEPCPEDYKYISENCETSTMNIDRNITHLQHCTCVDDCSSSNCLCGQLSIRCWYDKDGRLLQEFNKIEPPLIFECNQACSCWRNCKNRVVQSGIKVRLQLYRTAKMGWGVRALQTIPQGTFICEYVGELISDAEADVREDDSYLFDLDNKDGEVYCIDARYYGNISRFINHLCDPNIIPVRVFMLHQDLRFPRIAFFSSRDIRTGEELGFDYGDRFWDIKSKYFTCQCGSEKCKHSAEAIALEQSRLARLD

SMILES | activity, negative = inhibition | Potency
CCc1nc2onc(C)c2c(=O)n1CC(=O)O | 17.4% | –
Cc1cccc(NC(=S)NCCc2ccc(Cl)cc2)c1C | -4.68% [at 102 µM] | –
CC(=O)c1c(C)[nH]c(C(=O)OCC(=O)Nc2c(C)cccc2C)c1C | -11.6% [at 12.7 µM] | –
Cc1ccc(S(=O)(=O)c2c(Nc3cccc(Cl)c3)sc(C(=O)c3ccc4c(c3)OCO4)c2N)cc1 | -12.4% | –
CC(=O)c1c(C)n(-c2ccc(N(C)C)cc2)c2ccc(OCC(N)=O)cc12 | – | 50.1 µM (active)
CC(=O)Nc1ccc(NC(=O)CCN2C(=O)C3CC=CCC3C2=O)cc1 (stereo not drawn) | -17% [at 12.7 µM] | –
CCCN1C(=O)C(O)(CC(=O)c2ccc(CC)cc2)c2cc(Br)ccc21 (stereo not drawn) | 8.12% | –
COc1ccccc1NC(=O)C1=C(C)Nc2nc(SCC(=O)c3ccc(C)cc3)nn2C1c1ccccc1C (stereo not drawn) | -0.656% | –
O=C(CN1C(=O)NC2(CCOc3ccccc32)C1=O)NCc1ccc(F)cc1 (stereo not drawn) | 28.5% [at 12.7 µM] | –
CCc1ccc(NC(=O)N2CCN(C(=O)c3nsc4ccccc34)CC2)cc1 | 8.41% | –
O=C(Nc1ccc(F)cc1F)c1ccc2c(=O)n3c(nc2c1)CCCCC3 | -21.5% | –
O=C(NCCCc1ccccc1)C1CCC(=O)N(CCc2ccc(Cl)cc2)C1 (stereo not drawn) | -2.97% [at 12.7 µM] | –
Cc1ccc(Cl)cc1NC(=O)CCC(=O)N1CC(C)Sc2ccccc21 (stereo not drawn) | -4.93% | –
O=C(/C=C/c1ccccc1)N/C(=C/c1ccccc1)C(=O)Nc1ccccc1O | -41.1% [at 102 µM] | –
Cc1ccc(C(=O)CSc2nc(-c3ccccc3)nc3c2CCCC3)c(C)c1 | 19.5% | –
CCC(=O)c1ccc(OCC(=O)N(CC)CC2COc3ccccc3O2)cc1 (stereo not drawn) | 1.74% [at 102 µM] | –
Cc1cccc(NC(=O)c2ccc(F)c(S(=O)(=O)N(C)C3CCCCC3)c2)c1 | 11.7% | –
O=C(COc1ccc(/C=N/NS(=O)(=O)c2ccccc2)cc1)NCCc1ccccc1 | -4.68% [at 2.33 µM] | –
O=C(NCCc1ccccc1)c1cnc2sc(N3CCCC3)nn2c1=O | 13.7% | –
COc1ccc(Nc2cc(C(=O)NCCCN(C)c3ccccc3)c3ccccc3n2)c(OC)c1 | – | 7.94 µM (active)
COC(=O)c1ccccc1NC(=O)c1cncc(Br)c1 | 7.17% | –
CS(=O)(=O)N1CCc2nc(-c3ccccc3)sc2C1 | 6.88% [at 102 µM] | –
COc1ccc(OCc2cc(C(=O)N3CCCC3)no2)c2ccccc12 | – | 39.8 µM (active)
O=[N+]([O-])c1cccc(/C([O-])=C(/C(=S)Nc2ccccc2F)[n+]2ccccc2)c1 | – | 28.2 µM (active)

SMILES | activity, negative = inhibition | Potency
c1ccc(CC2CCN(c3nc4ccccc4n4cnnc34)CC2)cc1 | 26.6% [at 12.7 µM] | –
CN(C)C(=O)c1ccc(NC(=O)COC(=O)c2cc3c(s2)CCCCC3)cc1 | – | 3.55 µM (active)
COc1cccc(CNC(=O)Cn2c(=O)c3cccn3c3ccc(F)cc32)c1OC | 10.8% | –
Cc1ccsc1C(=O)NC1CCCCC1C (stereo not drawn) | 16.6% [at 12.7 µM] | –
CN(C(=O)COC(=O)c1cc(=O)[nH]c2ccccc12)C1CCCCC1 | -20.6% [at 2.33 µM] | –
COc1ccc(/C(C)=N/NC(=O)c2ccc3nc[nH]c3c2)cc1 | 68% [at 102 µM] | –
COc1cc(C)c(C)cc1S(=O)(=O)N1CCCc2ccccc21 | 87% [at 102 µM] | –
Cc1ccc(-c2cc(C(=O)Oc3ccccc3Cl)no2)cc1C | 134% | –
CCOC(=O)c1ccc(NC(=O)c2c(NCc3cccc(OC)c3)sc3c2CCC3)cc1 | – | 7.94 µM (active)
COc1ccc(-c2cc(C(=O)N(C)CC(=O)Nc3ccccc3Cl)c3ccccc3n2)cc1OC | -0.839% [at 102 µM] | –
CN(CC(=O)Nc1ccc(F)cc1)C(=O)c1ccc(-c2ccc(Cl)cc2)o1 | – | 79.4 µM (active)
CC(Oc1ccc(Br)cc1)C(=O)NC1CCCCCC1 (stereo not drawn) | 35.3% [at 12.7 µM] | –
CCCCc1nc2cc(C(=O)NCCc3cnn(C)c3)ccc2o1 | 6.57% [at 102 µM] | –
O=C(NCc1ccco1)C(=O)c1cn(CC(=O)N2CCCCCC2)c2ccccc12 | – | 50.1 µM (active)
Cc1ccc(CCNC(=O)Cn2c(-c3cccs3)cc3cc(F)ccc32)cc1 | 1.67% | –
COc1c(C)cccc1C(=O)Nc1cc(Cl)ccc1N1CCOCC1 | -5.78% [at 12.7 µM] | –
COc1cccc(N2CCN(CC(=O)Nc3ccnn3C3CCCC3)CC2)c1 | 3.38% [at 12.7 µM] | –
Cc1sc2ncn(CC(=O)N3CCN(c4ccc(F)cc4)CC3)c(=O)c2c1S(=O)(=O)N1CCN(c2ncccn2)CC1 | -32.7% | –
Cc1cccc(C(=O)OCC(=O)Nc2ccc(F)cc2)c1 | -7.9% [at 102 µM] | –
CCC(CC)c1nn2cc(-c3ccccc3)nc2s1 | 30.5% | –
CCCCn1c(=O)c2oc3ccccc3c2n(CC(=O)Nc2ccccc2OC)c1=O | 6.86% | –
CCOC(=O)N1CCc2c(sc(NCc3cccc(F)c3)c2C(=O)Nc2ccccc2OCC)C1 | – | 1.41 µM (active)
Cc1ccc(C2C3=C(Nc4[nH]n(-c5ccccc5)c(=O)c42)c2ccccc2C3=O)cc1 (stereo not drawn) | – | 3.16 µM (active)
COCCn1nnnc1C(c1cc2ccc(OC)cc2[nH]c1=O)N1CCc2ccccc2C1 (stereo not drawn) | – | 5.62 µM (active)
